Measured values from PubChem BioAssay (NCATS).
Inconclusive results are not listed. Calls of active or inactive are those of the source. Unless noted, calls come from the whole dose curve; as a rule, active = well fitted curve in the direction sought with a large enough effect; inconclusive = small, poorly fitted or top-dose-only effect, or another doubt; inactive = no such curve, though single readings can be large; an effect the other way counts as inactive or inconclusive. Starred links: 1 amine or outer side, 2 acyl side, 3 side chain; linkers in the order of their positions; H or OH if unused. Positions of bridges follow the written chain, without caps; N, C: chain ends. Non-standard residues stand in square brackets, D forms with d. Residues, ends and D or L forms follow the SMILES beside them. ξ: configuration not given here. *: point of attachment. X3 = C[C@@H](Oc1ccc([C@H](N[*:1])C(=O)[*:2])cc1)[C@]1(/C=C\C(=O)[*:3])CO1; d(aIle) = CC[C@H](C)[C@@H](N)C(=O)O; X2 = CC(C)[C@@H](O)C(C)C(=O)*; ξNMeF = CNC(Cc1ccccc1)C(=O)O; ξT = CC(O)C(N)C(=O)O; ξS = NC(CO)C(=O)O

Tests used:
[1] = HPAF-II Cancer Cell Toxicity qHTS against the NCATS CANVASS Library (AID 1347346); note: nearly all actives have a fitted effect of over 55% in size; note: potency is the fitted concentration of half-maximal effect
Outline: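 Luminescence from CellTiter-Glo, added after 72 h compound exposure and a 15 min room-temperature incubation, served as the viability readout. HPAF-II cells (1000/well) received an 11-point concentration series.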

[2] = A2780 Cisplatin Sensitive Ovarian Cancer Cell Toxicity qHTS against the NCATS CANVASS Library (AID 1347353); note: nearly all actives have a fitted effect of over 60% in size; note: potency is the fitted concentration of half-maximal effect
Outline: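 Luminescent ATP content (ATPLite, 10 min at room temperature) served as the read-out after cells had been exposed to compounds for 72 hours at 37 °C. Dosing followed an 11-point concentration series.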

[3] = HEK-293 Cancer Cell Toxicity qHTS against the NCATS CANVASS Library (AID 1347355); note: nearly all actives have a fitted effect of over 65% in size; note: potency is the fitted concentration of half-maximal effect; for outcome: series mostly up to about 46 µM
Outline: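 Luminescent ATP read-out (CellTiter-Glo, 15min at room temperature) measures survival after cells face an 11-point compound series for 72 hours at 37 degrees C/5% CO2.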

[4] = HEK293 24hr Apoptosis Induction qHTS against the NCATS CANVASS Library (AID 1347359)
Outline: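 Caspase-3/7 activation measured as luminescence from the DEVD-based Caspase-Glo reagent, 15 min at room temperature, following 24-hour compound treatment of HEK293 cells.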

[5] = system: NAD(P)H diaphorase (Clostridium kluyveri); experiment: Diaphorse counterscreen qHTS: Assay Interference Panel against the NCATS CANVASS Library (AID 1347362)
Outline: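 Counterscreen for coupling-enzyme interference: resorufin fluorescence from resazurin/NADH turnover, read after 5 min at room temperature. Compounds were tested over an 11-point series after 15 min dark preincubation with diaphorase in PBS-Tween.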

[6] = SDT Cancer Cell Toxicity qHTS against the NCATS CANVASS Library (AID 1347365); note: nearly all actives have a fitted effect of over 60% in size; note: potency is the fitted concentration of half-maximal effect
Outline: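 qHTS, SDT dog glioma line, 500 cells/well; cpds 11 pts; 72 hr, 37C, 5% CO2; CellTiterGlo ATP luminescence.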

[7] = KB-3-1 Cancer Cell Toxicity qHTS against the NCATS CANVASS Library (AID 1347366); note: nearly all actives have a fitted effect of over 75% in size; note: potency is the fitted concentration of half-maximal effect
Outline: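 500 KB-3-1 cells/well; compounds pin-transferred, 11-pnt series; 72 hr, 37C/5% CO2; CellTiter-Glo, 10 min RT; luminescence read-out.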

[8] = molecular target: Nuclear receptor subfamily 1 group I member 3 (Homo sapiens) (UniProt Q14994); experiment: qHTS for Constitutive Androstane Receptor (CAR) Antagonist screened against the NCATS CANVASS Library (AID 1347372); note: potency is the fitted concentration of half-maximal effect
Outline: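 HepG2-CYP2B6-hCAR double-stable cells plated, 4hr attach; cpd pin-transferred; CITCO 50 nM final; 24hr 37C/5% CO2; CellTiter-Fluor 1hr (fluorescence), then ONE-Glo luminescence.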

[9] = qHTS for Hypoxia signaling pathway (HIF-1) agonists against the NCATS CANVASS Library (AID 1347375)
Outline: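 ME-180 HRE-bla reporter cells; 2,000/well, 0.5% dialyzed FBS; cpd added after 5 h, 17 h 37C/5% CO2; CCF4-AM 2 h RT; FRET 460/530 nm; CellTiter-Glo viability same wells, 30 min.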

[10] = DH5-alpha competent E. coli microbial cell viability qHTS against the NCATS CANVASS Library (AID 1347377); settings: outcome: dose series up to 46.1 µM unless noted
Outline: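 qHTS, 11-pt; E. coli DH5-alpha, 0.2 OD; o/n 37C/5% CO2; BacTiter-Glo, 20 min RT; luminescence.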

[11] = qHTS for H2AX Agonists against the NCATS CANVASS Library (AID 1347378); note: potency is the fitted concentration of half-maximal effect
Outline: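 TR-FRET readout (ex 320 nm, em 665/620 nm ratio) of phospho-H2AX (S139) in CHO-K1 lysates. Cells treated 3 hr at 37C with compound titration, 0.76% DMSO; lysis 30 min, antibody detection 24 hr at RT.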

[12] = qHTS for Activators of p53 Stress Response Pathway screened against the NCATS CANVASS Library (AID 1347388)
Outline: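 Beta-lactamase reporter driven by p53 response elements in HCT-116 cells, read as the 460 nm/530 nm emission ratio after CCF4 loading, following 16 h of exposure to an 11-point series. Cell viability was measured in the same wells by CellTiter-Glo luminescence.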

[13] = qHTS assay for small molecule disruptors of mitochondrial membrane potential screened against the NCATS CANVASS Library (AID 1347389); note: nearly all actives have a fitted effect of over 60% in size; note: potency is the fitted concentration of half-maximal effect
Outline: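 HepG2, 2,000 cells/well, attached overnight; compound 1 hr, 37C, 5% CO2; Mito-MPS dye 30 min, 37C; fluorescence 535 nm (monomer) and 590 nm (aggregate); decreased 590/535 ratio = depolarization.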

[14] = Vero-766 cells viability qHTS against the NCATS CANVASS Library: Counterscreen for Zika virus inhibition assay (AID 1347394); note: nearly all actives have a fitted effect of over 60% in size; note: potency is the fitted concentration of half-maximal effect
Outline: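 CellTiter-Glo luminescence, lower signal indicating cytotoxicity. Vero 766 cells without Zika virus, 1000 cells/well, plated overnight, then treated 72 h at 37C across an 11-point series.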

[15] = U-118MG Cancer Cell Toxicity qHTS against the NCATS CANVASS Library (AID 1347351); note: potency is the fitted concentration of half-maximal effect
Outline: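 Toxicity is measured over 72 h of compound exposure at 37 degrees C under 5% CO2. Each well holds 1000 cells, pre-incubated for 4 hours before dosing across an 11-point range. CellTiter-Glo luminescence gives viability.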

[16] = qHTS for Hypoxia signaling pathway (HIF-1) antagonists against the NCATS CANVASS Library (AID 1347374); note: nearly all actives have a fitted effect of over 60% in size; note: potency is the fitted concentration of half-maximal effect
Outline: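 HRE-bla ME-180 cells in medium with 0.5% dialyzed FBS received compounds (11-point series) plus CoCl2 (60 uM addition stock) for 17 hrs at 37C. Beta-lactamase activity read with CCF4 (405 nm ex, 460/530 nm em); CellTiter-Glo viability measured in same wells.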

[17] = qHTS for Inflammasome Signaling Inhibitors: IL-1-beta AlphaLISA screen against the NCATS CANVASS Library (AID 1347379);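 note: human THP-1 cells primed with LPS then triggered with ATP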;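 for Potency: secreted IL-1B measured as AlphaLISA emission at 615 nm; potency is the fitted concentration of half-maximal effect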
Outline: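 THP-1 cells pretreated 1 hr with compound (up to 57.5 uM final), then stimulated with LPS (250 ng/mL final) and ATP (1.25 mM final). Secreted IL-1B measured by AlphaLISA after 16 hr; glyburide as positive control.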

[18] = Viability qHTS for inhibitors of the SERCaMP assay screened against the NCATS CANVASS Library (AID 1347400); note: nearly all actives have a fitted effect of over 70% in size; note: potency is the fitted concentration of half-maximal effect
Outline: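 SH-SY5Y SERCaMP MJH297 cells, 1000/well; 4 h settle, 37C/5% CO2; pin-transferred cpds; 48 h; CellTiter-Glo lum. Pos ctrl bortezomib 0.0001 - 4.6 uM.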

[19] = qHTS for inhibitors of Rabies Virus screened against the NCATS CANVASS Library (AID 1347402; calls by dose curve; note: series mostly up to about 46 µM)

Measured: Potency

Sequence of Nuclear receptor subfamily 1 group I member 3 (Homo sapiens) (Q14994 whole entry, looked up): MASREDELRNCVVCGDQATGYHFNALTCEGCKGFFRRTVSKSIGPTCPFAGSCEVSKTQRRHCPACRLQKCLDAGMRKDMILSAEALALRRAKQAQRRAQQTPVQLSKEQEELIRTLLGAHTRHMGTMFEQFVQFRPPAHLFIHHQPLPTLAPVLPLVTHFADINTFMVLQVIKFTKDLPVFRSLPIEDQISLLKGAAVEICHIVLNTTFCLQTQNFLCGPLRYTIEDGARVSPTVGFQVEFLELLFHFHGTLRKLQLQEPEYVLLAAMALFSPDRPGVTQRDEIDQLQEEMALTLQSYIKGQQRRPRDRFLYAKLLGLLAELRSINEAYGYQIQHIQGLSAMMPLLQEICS

C/C=C(\C)C(=O)O[C@@H]1[C@@H](O)[C@@H]2O[C@H]3[C@H](O[C@@H](CCCCC)CCCCCCC(=O)CCC(=O)OC[C@@H](O2)[C@H]1OC(=O)/C=C/c1ccccc1)O[C@H](C)[C@H](OC(C)=O)[C@@H]3O
active: [1] 0.133 µM | [2] 0.332 µM | [3] 0.118 µM | [6] 0.0526 µM | [7] 0.118 µM | [8] 0.0524 µM | [13] 16.6 µM
inactive: [4] | [5] | [9] | [10] | [11] | [12] | [14]

CC[C@@H]1CN2CCC3(Nc4cccc(OC)c4C3=O)[C@@H]2C[C@@H]1/C(=C\OC)C(=O)OC (stereo not given in full)
not listed: [8]
inactive: all other assays above

C[C@]12CC(O)C3[C@@H](CC[C@@H]4C[C@@H](O)CC[C@]34CO)[C@@]1(O)CC[C@@H]2C1=CC(=O)OC1 (stereo not given in full)
active: [1] 10.6 µM | [15] 2.66 µM | [2] 7.43 µM | [3] 3.72 µM | [6] 2.64 µM | [7] 9.35 µM | [8] 4.17 µM | [16] 2.98 µM | [17] 12.2 µM | [18] 7.6 µM
inactive: [4] | [5] | [9] | [10] | [11] | [12] | [13] | [19]

C=C[C@@]1(C)CC[C@@H]([C@H](C)C(=O)/C=C/C(C)(C)O)O1
inactive: [19]

C=C[C@]12C=CCN3CC[C@@]4(c5ccccc5NC(=O)[C@@H]4C1)[C@@H]32
not listed: [8]
inactive: all other assays above

CO[C@@H](/C=C/CC/C=C/C(=O)O)[C@@H](O)[C@H](C)/C=C(\C)[C@H](O)[C@H](C)C(=O)CCCC1CC(=O)NC(=O)C1
inactive: all assays above

C=CC(C)(C)[C@@]12C[C@H]3C(=O)N/C(=C\c4cnc[nH]4)C(=O)N3[C@@H]1Nc1ccccc12
inactive: all assays above

C/C(=C\[C@H](C)C(=O)C[C@H](O)CC1CC(=O)NC(=O)C1)[C@@H]1OC(=O)/C=C/CC/C=C/C=C/[C@@H]1C
inactive: [4] | [9] | [10] | [12] | [13]
active: [1] 0.0943 µM | [2] 0.0332 µM | [3] 0.148 µM | [6] 0.0662 µM | [7] 1.48 µM | [8] 0.741 µM | [16] 0.0375 µM | [17] 2.43 µM | [14] 6.6 µM | [18] 0.538 µM

CCC(=O)N[C@@H](C[C@H](C)C(Cl)(Cl)Cl)C(=O)N1C(=O)C=C(OC)[C@@H]1C[C@H](C)C(Cl)Cl
not listed: [1] | [8] | [10] | [12] | [13] | [14] | [15] | [19]
inactive: all other assays above

C=C(C)[C@H]1C(=O)c2c3c(cc4c5c(n1c24)[C@@]1(C)[C@@H](CC[C@H]2[C@](C)(/C=C/C=C(\C)C(=O)O)[C@@H](O)CC[C@@]21C)C5)C1=CC(C)(C)OC(C)(C)[C@H]1[C@@H]3O
inactive: [4] | [10] | [17]
active: [1] 5.95 µM | [15] 18.8 µM | [2] 3.72 µM | [7] 16.6 µM | [16] 6.66 µM | [11] 13.7 µM | [13] 16.6 µM | [14] 7.41 µM

c1ccc2nc3c(cc2c1)[nH]c1ccccc13
active: [13] 16.6 µM
not listed: [2] | [6]
inactive: all other assays above

CC[C@@H]1CN2CCc3c([nH]c4cccc(OC)c34)[C@@H]2C[C@@H]1/C(=C\OC)C(=O)OC
active: [3] 18.7 µM | [6] 16.6 µM | [13] 4.67 µM
inactive: [4] | [5] | [8] | [16] | [9] | [10] | [11] | [18] | [19]

C[C@]12CC(O)C3[C@@H](CCC4C[C@@H](O)CC[C@@]43CO)[C@@]1(O)CC[C@@H]2C1=CC(=O)OC1 (stereo not given in full)
active: [2] 16.6 µM | [3] 13.2 µM | [6] 10.5 µM | [7] 26.4 µM | [8] 10.5 µM | [16] 9.41 µM | [18] 13.5 µM
inactive: [4] | [5] | [9] | [10] | [11] | [13]

C/C=C/[C@@H]1[C@H]2C[C@@H](C)CC[C@@H]2C(C)=C[C@H]1C(=O)c1c(O)c(-c2ccc(O)cc2)c[nH]c1=O
active: [1] 13.3 µM | [7] 18.7 µM | [16] 23.6 µM | [13] 14.8 µM | [14] 18.6 µM
not listed: [2] | [3] | [6] | [12] | [19]
inactive: all other assays above

C1=C2CCCN[C@H]2C2CC1[C@H]1CCCCN1C2 (stereo not given in full)
not listed: [6] | [18]
inactive: all other assays above

CCCC[C@@H](C)/C=C1/CN2CCC[C@H]2[C@@](C)(O)[C@@H]1O
not listed: [1]
inactive: all other assays above

C=CC(C)(C)[C@@]12C[C@H]3C(=O)N/C(=C/c4cnc[nH]4)C(=O)N3[C@@H]1Nc1ccccc12
active: [8] 20.9 µM
not listed: [3]
inactive: all other assays above

CC[C@H](C)[C@H]1NC(=O)[C@@H](NC(=O)C(C)[C@H](O)C(C)C)[C@@H](C)OC(=O)C2COC(=O)CNC(=O)/C=C\[C@]3(CO3)[C@@H](C)Oc3ccc(cc3)[C@H](NC1=O)C(=O)N(C)C(Cc1ccccc1)C(=O)NC(C(C)O)C(=O)N2 (stereo not given in full) (X2-T[d(aIle)][X3][ξNMeF][ξT][ξS]; ester 1-C; linker 3-6 via G)
not listed: [6]
inactive: all other assays above

C/C=C1/CN2CC[C@]34C(=C(C(=O)OC)[C@H]1C[C@H]23)Nc1ccccc14
active: [6] 0.662 µM
not listed: [1] | [2] | [8] | [17] | [18]
inactive: all other assays above

C=C[C@H]1CN2CCc3c([nH]c4cccc(OC)c34)[C@@H]2C[C@@H]1/C(=C\OC)C(=O)OC
active: [2] 20.9 µM | [3] 18.7 µM | [6] 16.6 µM
not listed: [7] | [13] | [15] | [19]
inactive: all other assays above
